Results: PubChem BioAssay (NCI)
The panel holds about 83,000 compounds, 20% with a hit somewhere; the sample as a whole holds those more often.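 Cells were grown in 96-well plates and exposed to the test compound at a single concentration for 48 hours; results are reported as percent growth, with values below 10 considered active.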 Unmarked numbers belong to inactive results. Calls of active or inactive are those of the source.

Test system: HL-60(TB) leukemia
Assay: NCI-60 one-dose screen, 48 h (100 = growth as untreated, 0 = no growth, -100 = all killed)
Conditions: 10 µM unless noted

Structure (SMILES) | growth
O=C(Nc1ccc(Oc2cccc(Cl)c2)c(Cl)c1)c1cccnn1 | 89.5%
O=C(c1cccc(N2CCOCC2)n1)c1c[nH]c2ccccc12 | 98.9%
O=CCCCOCc1ccccc1 | 100%
COc1ccc(-c2cc(-c3cc(OC)c(OC)c(OC)c3)c(C#N)c(=O)n2CCCCCC(=O)NO)cc1 | 103%
Cc1nc(NC(=S)Nc2ccc(F)cc2)sc1C(=O)NNC(=S)Nc1ccc(F)cc1 | 48.3%
O=C(/C=C/c1cccc([N+](=O)[O-])c1)c1ccc(O)c(CN2CCN(c3cc4c(cc3F)c(=O)c(C(=O)O)cn4C3CC3)CC2)c1 | 8.41% (active)
CCOc1cc(Cl)c(C(C)NC(=O)c2cccc(OC)c2)cc1OCC (stereo not given) | -32.8% (active)
CN(C)c1ccc(NC(=O)c2ccc(/C=C/C(=O)c3ncc[nH]3)cc2)cc1 | 17.5%
CCCCCCNC(=O)Nc1ccc2cc3ccc(NC(=O)NCCCCCC)cc3nc2c1 | -49% (active)
Cn1nnnc1-c1ccc(N)cc1 | 94.4%
CCOC(CNCc1cc(C)c2[nH]c3ccccc3c2c1C)OCC | 86%
c1ccc2c(c1)Cc1ccccc1N2CCN1CCCCC1 | 85.1%
COc1ncc(-c2ccc3nccc(C#CCCCCC(=O)NO)c3c2)cc1NS(=O)(=O)c1ccc(F)cc1F | -33.3% (active)
COC(=O)[C@]12CC[C@@H](C)[C@H](C)[C@@H]1C1=CC[C@@H]3[C@@]4(C)C=C(O)C(=O)[C@@]5(C)COC(=C54)C[C@@]3(C)[C@]1(C)CC2 | -50% (active)
N#C/C(=C\c1ccccn1)c1nc2cc(Cl)ccc2s1 | 52%
Nc1ccc(/C=N/Nc2ccnc3c(N)cccc23)c2cccnc12 | -60.4% (active)
COc1ccc2oc(=O)cc(-c3c(C#N)c(N)n4nc(N)c(C#N)c4c3C#N)c2c1 | 96.4%
c1ccc(Nc2ncc3c(n2)-c2cccn2CC3)cc1 | 107%
COc1ccc(/C(C)=C(\c2ccc(Cl)cc2)c2ccc(OCCN3CCCCCC3)cc2)cc1 | 25.8%
c1ccc2c(-c3nc4ccccc4[nH]3)cccc2c1 | -3.88% (active)

Structure (SMILES) | growth
NC(=O)c1c(NC(=O)c2cccc(C(F)(F)F)c2)sc2c1CCC(=O)C2 | -11.6% (active)
O=C(CCCCCCSc1nc(-c2ccccc2)cc(-c2ccc(Cl)cc2)n1)NO | -37.5% (active)
Cc1ccc2c(=O)cc(C(=O)Nc3sc4c(c3C(=O)NCc3cccnc3)CCCC4)oc2c1C | 88.3%
COc1ccc2c3c(ccc2c1)C(=O)/C(=C\O)CC3 | 75.1%
C#Cc1ccc(-n2c(/C=C/c3ccc4ccccc4n3)nc3ncccc3c2=O)cc1 | -34.6% (active)
O=C1CC(c2cccc(F)c2)c2c(n[nH]c2-c2ccc(Cl)cc2)N1 (stereo not given) | 97.3%
Cc1cc(N)cc(C)c1-c1c(Br)cc(N)cc1Br | 10.4%
Cc1cccc(NC(=O)CSc2nc3ccccc3[nH]2)c1 | 101%
CN1CCN(c2ccc3nc4c(nc3c2C(F)(F)F)C(=O)c2ncccc2C4=O)CC1 | -50.4% (active)
N=S(=O)(NC(=O)c1ccc(Cl)cc1Cl)c1ccc(Br)s1 (stereo not given) | 96.8%
CCCCCCCC(C)NCCO (stereo not given) | 101%
O=C(Nc1ncc(Cc2cccc(C(F)(F)F)c2)s1)c1ccc2c(c1)OCCO2 | -46.6% (active)
COc1ccc(Cn2cc(C(=O)N=Nc3c(O)[nH]c4c(C)cccc34)nn2)cc1 | 78.9%
CCOc1cc(F)c([N+](=O)[O-])cc1[N+](=O)[O-] | -12.6% (active)
COc1cc(-c2ccc(-[n+]3nc(-c4ccc([N+](=O)[O-])cc4)nn3-c3ccc([N+](=O)[O-])cc3)c(OC)c2)ccc1-[n+]1nc(-c2ccc([N+](=O)[O-])cc2)nn1-c1ccc([N+](=O)[O-])cc1 | 14.2%
Cc1cccc(C[C@H](NC(=O)Nc2ccc(Cl)cc2F)C(=O)N[C@@H]2C(=O)N3C[C@H](O)C[C@H]3C(=O)N3CCN(C)C[C@H]3C(=O)N[C@@H](C)C(=O)N3C[C@H](C)C[C@H]3C(=O)O[C@H]2C)c1 | 32.8%
O=C1/C(=C\c2cn(C(=O)c3ccc(Cl)cc3)c3ccccc23)c2ccccc2N1C(=O)c1ccc(Cl)cc1 | 54.2%
COc1ccc2c(c1)O/C(=C\c1ncc([N+](=O)[O-])n1C)C2=O | -3.86% (active)
COc1ccc(-c2ncnc3c2ncn3CC#CCCl)cc1 | 48.8%
CCN1C(=O)N(CC)C2Nn3c(s/c(=C\c4ccccc4F)c3=O)=NC21 (stereo not given) | 7.77% (active)
